Several values for one entry are separate records, joined by “and”; a condition that tells them apart may be missing. Equal entries are not always repeated. Activity calls are given as the source filed them. How the source made its calls: active means hit-call score of the fitted dose curve at least 0.9, where 1 is the maximum; inactive means score below 0.9.

Read-out in this experiment: TIMP metallopeptidase inhibitor 2 (TIMP2), TIMP2 (gene 7077)
The experiment in a line: BSK_hDFCGF_TIMP2: BioMAP Diversity Plus: hDFCGF Assay for TIMP metallopeptidase inhibitor 2 (TIMP2) Biomarker Activity (AID 2284289). Particulars: primary human foreskin fibroblasts. On the procedure: BSK_hDFCGF is a cell-based, multiplexed-readout assay that uses foreskin fibroblast, a human skin primary cell, with measurements taken at 24 hours after chemical dosing in a 96-well plate.BSK_hDFCGF_TIMP2 is an assay component measured in the BSK_hDFCGF assay. It measures TIMP-2 antibody related to regulation of gene expression using ELISA technology.Data from the assay component BSK_hDFCGF_TIMP2 was analyzed at the endpoint, BSK_hDFCGF_TIMP2, in the positive analysis fitting direction relative to DMSO as the negative control and baseline of activity. Using a type of binding reporter, gain or loss-of-signal activity can be used to understand protein changes. To generalize the intended target to other relatable targets, this assay endpoint is annotated to the 'protease' intended target family, where the subfamily is 'matrix metalloproteinase'.
The levels of cell surface (or secreted, indicated by the prefix "s") biomarker endpoints were measured by ELISA. Overt cytotoxicity to cells in confluent adherent cultures (all systems other than the BT system) was assessed by measuring total protein levels using sulforhodamine B (SRB) staining in parallel cultures at the time of biomarker measurements, indicated as SRB endpoints. For proliferation assays for adherent cell types, individual cell types are cultured at sub-confluence and relative cell numbers quantified by SRB staining at time points optimized for each system (48 h: 3C and CASM3C systems; 72 h: BT and HDF3CGF systems; 96 h: SAg system). SRB was performed by staining cells with 0.1% SRB after fixation with 10% TCA and reading wells at 560 nm.Viability and proliferation of PBMC (T cells) was quantified by Alamar Blue reduction for the SAg and BT systems. For PBMC viability (referred to as PBMC Cytotoxicity within the assay endpoint names), cells were plated (75,000/well in a 96-well plate) and then chemical samples added for 1 h before addition of activators, SEB and TSST-1 (20 ng/mL final concentration each). Cells were incubated for 90 h. Then, Alamar Blue (20 uL/well) (Invitrogen, Cat DAL1100) was added for 6 h, and the plates were read with a fluorescence microplate reader at 546/580 nm (excitation/emission). For PBMC proliferation, cells were plated and activated as above but incubated for only 16 h prior to addition of Alamar Blue. Plates were read after 6 h.
One may read the AC50 as the concentration at which the activity in the assay is half-maximal. Turning to `OC(O)(C(F)C(O)(O)C(F)(F)F)C(F)(F)F`, the concentration at half-maximal activity (AC50) is 7.41 µM (active) and 22.4 µM (active).
With `NCC(F)(F)C(F)(F)C(F)(F)C(F)(F)F`, the outcome was inactive.
On the same count and under the same terms, under `FC(F)(F)C(F)(F)C(F)(F)C(F)(F)C(F)(F)C(F)(F)I` stands “inactive”.
The same measure, in the same setting: as for `C[Si](C)(C)C(F)(F)C(F)(F)C(F)(F)F`, the entry is “inactive”.
Consider `O=S(=O)(O)CCC(F)(F)C(F)(F)C(F)(F)C(F)(F)C(F)(F)C(F)(F)F`, for which the outcome was inactive.
In the case of `O=C(Cl)C(F)(F)C(F)(F)C(F)(F)C(=O)Cl`, the result was inactive.
The same measure, in the same setting: under `FC(F)(F)COC(OCC(F)(F)F)OCC(F)(F)F` stands “inactive”; under `FC(F)=C(F)C(F)(F)C(F)(F)C(F)(F)C(F)(F)C(F)(F)C(F)(F)F`, “inactive”; under `FC(F)C(F)(F)COCC1CO1` (stereo not given), “inactive”.
In the case of `OCCC(F)(F)C(F)(F)C(F)(F)C(F)(F)F`, the result was inactive.

These data come from PubChem BioAssay (EPA / NIEHS).
